Results from the OligoGym collection.

These sequences were tested against CD1E (assay: pooled miR-30 sensor sort-seq; sequence = guide strand). Settings: shRNA.
Also: reference of the scale not given here.

Sequence	sensor-assay potency score (higher = more potent)
TATTTAAGAAGATTTGTGGGGC	0.193
TATTTCCTTAATATCTAGGTAG	-0.111
TGTCTCGTCAGCATTAGGCAGG	-0.59
TTAACCGTGAGTCAACTACAAC	-1.49
TAGGTAGCGATTGAGCACTTTA	-0.754
TAATATCTGGATCTCGAAGGGG	-0.509
TTTTGATCCACGATACTTGTGC	0.208
TTTTTCAGCTCCTGCTTGCTGA	-0.242
TAGGATTGTAGAGCCTGGGGAG	-0.471
TTCCACTTCTTCAATACTCTGT	0.573
TCTACAGCCAGCTAATATCTGG	-0.694
TATCTGGATAAAACTATGGAAG	-1.28
TAGACTGCTGTGTTTCACCCGA	-0.381
ATAACTGGAACAGTGACTGTAA	0.29
ATATCCACCATGTCTCGTCAGC	-0.905
TAAGTTTTTCAGCTCCTGCTTG	-0.417
AACTACAACCAATATGACCAGG	-0.902
TGTTCTTATTTGAACTCTGTTT	-0.835
TATAACTGGAACAGTGACTGTA	0.739
TTCCTTAATATCTAGGTAGCGA	-0.491
AATATCTGGATCTCGAAGGGGT	0.0216
